Screen size: about 270,000 compounds; about 5,800 (2.1%) were called active. Roughly 16% stayed inconclusive and do not appear here. The call rests on the fitted dose curve; in most records, active means well fitted inhibition curve with a large enough effect; inconclusive means small, poorly fitted or top-dose-only effect; inactive means flat fitted curve, though single readings scatter. The list comes from a sample in which actives are over-represented; it also holds similar structures and randomly drawn compounds.
Molecular target: Microtubule-associated protein tau (Homo sapiens) (UniProt P10636)
Test: qHTS for Inhibitors of Tau Fibril Formation, Thioflavin T Binding; further: nearly all actives have a fitted effect of over 55% in size
Conditions: recombinant tau K18 P301L, heparin-induced fibrillization, ThT fluorescence; series mostly up to 57.4 µM; activity, negative = inhibition: at the top concentration
Outline: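 Fibril formation assay: tau K18 P301L at 15 uM with trace Alexa 594 label, heparin inducer 20 uM, pH 7 sodium acetate buffer, 37 C for 6 hr; endpoint ThT signal.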
On the % scale 0 is the no-effect control and ±100 the full control effect; potency means the concentration at half of the fitted maximal effect.

Chain of Microtubule-associated protein tau (Homo sapiens) (P10636 561-689 P618L limits assumed): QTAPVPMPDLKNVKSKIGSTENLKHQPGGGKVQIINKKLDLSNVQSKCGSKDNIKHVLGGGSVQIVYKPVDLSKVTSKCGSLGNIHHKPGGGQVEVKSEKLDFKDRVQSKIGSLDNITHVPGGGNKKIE

activity, negative = inhibition, inactive:
Clc1cccc(-n2ncc3c(NCCc4ccccc4)ncnc32)c1 -9.03%
Cc1oc2ncn(CC(C)C)c(=O)c2c1C(=O)N1CCN(c2ccccc2F)CC1 1.01%
O=C(Nc1ccccc1F)C(c1ccccc1)N1Cc2ccccc2C1=O (stereo unspecified) -3.81%
CCOC(=O)c1c(NC(=S)NC(=O)c2ccco2)sc2c1CCCC2 -18%
O=C1OC(NC(=O)c2ccccc2)C(N2CCOCC2)=C1Cl (stereo unspecified) -9.42%
CCC1S/C(=N/N=C/c2ccco2)NC1=O (stereo unspecified) 0.34%
CCOc1cc(C(=O)Nc2nnc3n2CCS3)cc(OCC)c1OCC 1.75%
COc1ccccc1N1CCN(c2ncnc3onc(-c4ccc(F)cc4)c23)CC1 -11%
C=CCNc1scc(-c2ccccc2)[n+]1CC=C -6.04%
O=C(COC(=O)Cc1ccc(F)cc1)Nc1cc(S(=O)(=O)N2CCOCC2)ccc1N1CCCC1 3.5%
O=C(c1ccncc1)c1ccc([N+](=O)[O-])cc1 0.754%
Cc1cccc(NC(=O)N2CCC(CN3CCc4ccccc4C3)CC2)c1C 2.46%
COc1cc(OC)c(NC(=O)Cc2ccc(-n3c(C)nc4cccnc43)cc2)cc1Cl -1.35%
CCOc1ccc(C2C(=O)N(C3CCCCC3)CC(=O)N2CCC2=CCCCC2)cc1OC (stereo unspecified) 0.595%
Cc1ccccc1CN1CCC(CNC(=O)c2cc3ccc4cccnc4c3[nH]2)CC1 3.15%
COC(=O)c1scc(-c2ccccc2)c1S(=O)(=O)Nc1ccccc1 -4.33%
CCOc1ccc(NC(=O)C2CCN(S(=O)(=O)c3cc(-c4noc(C)n4)ccc3C)CC2)cc1 -3.68%
COc1ccc(OCc2ccc(-c3nc(C#N)c(N4CCN(c5ccccc5)CC4)o3)o2)cc1 -13%
CC(=O)c1ccc(NS(=O)(=O)c2ccc(-c3cc(C)no3)s2)cc1 0.58%
CC1CCCN(c2cc3c(cc2F)c(=O)c(S(=O)(=O)c2cccc(Cl)c2)cn3Cc2ccccc2)C1 (stereo unspecified) -0.998%
O=C(CSc1nc2ccccc2s1)Nc1ccc(C(=O)O)cc1 -2.11%
COc1ccc(N2CCN(C(=O)CSc3nc4cc(OC)c(OC)cc4cc3C#N)CC2)cc1 -10.6%
c1ccc(-n2nnnc2N2CCOCC2)cc1 4.05%
CCCc1nn2c(=O)cc(COC(=O)c3ccc(NC(=O)C(C)Oc4ccccc4)cc3)nc2s1 (stereo unspecified) -5.44%
O=C(CN1C2=NCCN2c2ccccc21)c1cccs1 2.91%
COc1ccccc1CNC(=O)C(=O)NCC(c1ccco1)S(=O)(=O)c1ccc(F)cc1 (stereo unspecified) -8.71%
CCOC(=O)c1ccc(N2C(=O)c3n[nH]c(-c4ccco4)c3C2c2ccc(O)cc2)cc1 (stereo unspecified) -15.9%
COc1cccc(NC(=O)c2ccc3c(SCC(=O)O)c4c(nc3c2)CCCC4)c1 0.652%
CC1(OC(=O)C2CCCC2)C(=O)C=C2C=C(c3ccc(C#N)cc3)OC=C2C1=O (stereo unspecified) -0.0683%
COc1ccc(OC)c(NC(=O)CSC2=Nc3ccccc3C3=NC(CC(=O)NCCc4ccccc4)C(=O)N23)c1 (stereo unspecified) -3.76%
Cc1ccc2cccc(NC(=O)C(C)Oc3ccc(C)c(C)c3)c2n1 (stereo unspecified) 6.23%
COc1ccc(SCc2cc(=O)c3ccc(C)c(C)c3[nH]2)cc1 -4.47%
CC(=O)c1cc(C#N)c(N2CCCCC2)nc1C 0.825%
COc1ccc(S(=O)(=O)NCc2cccn2Cc2cccc(C)c2)cc1 10.6%
Cc1[nH]n(-c2ccc(Cl)cc2)c(=O)c1/C=N/n1c(C)nc2ccccc2c1=O -19.5%
COc1cc(Cl)c(C)cc1Nc1nnc(-n2nc(C)cc2C)c2ccccc12 -5.87%
COc1ccccc1NC(=O)C1=C(C)NC2=C(C(=O)CCC2)C1c1ccc(C)o1 (stereo unspecified) -2.96%
COc1ccc(N2CCN(C(C)=C3C(=O)c4ccccc4C3=O)CC2)cc1 18.2%
CC(=O)Oc1cccc(N2C(=O)C3CC=C(Cl)CC3C2=O)c1 (stereo unspecified) 4.98%
Cc1cc(F)ccc1NS(=O)(=O)c1ccc(-n2cccn2)cc1 0.124%
CCCN1C(=O)C(O)(CC(=O)c2ccc(CC)cc2)c2cc(Br)ccc21 (stereo unspecified) -7.54%
CCOc1ccc(NC(=O)Cn2c(=O)n(CCCC(=O)NCc3ccc4c(c3)OCO4)c(=O)c3ccccc32)cc1 4.7%
CCOC(=O)c1c(NC(=O)/C(C#N)=C/c2ccccc2)sc2c1CCC2 -11.2%
Cc1ccc(/C=C/C(=O)Nc2cc(S(=O)(=O)N3CCCCCC3)ccc2OCC(F)(F)F)o1 9.07%
CCc1ccc(NC(=O)CN2C(=O)CCSc3ccc(S(=O)(=O)N4CCCC4)cc32)cc1 8.06%
CC(C)c1ccc(NS(=O)(=O)c2ccc3[nH]cc(C(=O)NC4CCCC4)c(=O)c3c2)cc1 9.63%
COc1ccc(C(=O)Nc2nc(-c3ccc(S(=O)(=O)N4CCOCC4)cc3)cs2)cc1 -6.13%
CC(=O)NCCC(=O)Nc1cc(S(=O)(=O)N2CCOCC2)ccc1N1CCOCC1 1.5%
Cc1ccccc1OCCSc1nc2ccc(NC(=O)c3ccco3)cc2s1 8.23%
CCS(=O)(=O)N1CCc2cc(C(=O)NCc3ccc(C)cc3)ccc21 6.94%
CCCn1ccc2c(OCC(=O)NCc3ccc(F)cc3)cccc2c1=O -9.18%
Cc1ccc(S(=O)(=O)c2c(Nc3cccc(Cl)c3)sc(C(=O)c3ccc4c(c3)OCO4)c2N)cc1 -3.94%
Cc1cc2nn(-c3ccc(Cl)cc3)nc2cc1NC(=O)C(C)C 4.08%
CCCS(=O)(=O)N1CCC(n2c(C(F)(F)F)nc3cccnc32)CC1 -15.8%
CN(C(=O)CSc1nnc(NC(=O)Nc2ccccc2)s1)c1ccccc1 2.89%
COc1cccc(C(=O)NCc2ccc3c(c2)CCN3C(=O)c2ccncc2)c1 -1.82%
CCn1cc(C(=O)N2CCN(c3cc(C)ccc3C)CC2)c(=O)c2cc(S(=O)(=O)N(C)C3CCCCC3)ccc21 -17%
COc1ccccc1N1CCN(S(=O)(=O)CCNC(=O)COc2ccc(F)cc2)CC1 -9.39%
NC(=O)c1sc2nc3c(c(-c4ccccc4)c2c1N)CCC3 -18%
COc1ccc(NC(=O)CSc2nccn2Cc2ccc3c(c2)OCO3)cc1 -11.5%
CC(C)CNc1ncnc2c1nnn2C -0.799%

Potency, active:
CNC(=S)N/N=C/c1ccc(N2CCOCC2)s1 17.8 µM
Cc1ccc(Nc2c(-c3ccc(N(C)C)cc3)nc3nc[nH]n23)cc1 14.1 µM
Cc1ccc(/C=C(\C#N)C(=O)Nc2cccc3ncccc23)o1 14.1 µM
Oc1cc(O)c2c(c1)OC(c1ccc(O)c(O)c1)C(O)C2 (stereo unspecified) 14.1 µM
Clc1cccc(N=C2NN=C(c3ccc4c(c3)OCCO4)CS2)c1 15.8 µM
Nc1[nH][nH]c(=O)c1N=Nc1ccc2c(c1)OCO2 11.2 µM
Nc1ccc(Nc2ccccc2)cc1 15.8 µM
O=C(O)/C=C/C(=O)NNc1ccc([N+](=O)[O-])cc1 15.8 µM
CC/C(=N/Nc1ccccc1)c1cnnc(SC)n1 7.08 µM
Cc1cc(/C=N/Nc2ccc([N+](=O)[O-])cn2)c(C)n1-c1cccc(C(=O)O)c1 2.82 µM
Cc1c(N=Nc2ccc(N(C)C)cc2)c(=O)n(-c2ccccc2)n1C 15.8 µM
CCOc1ccc(N2CC(C(=O)NCCN3C(=O)S/C(=C\c4cccnc4)C3=O)CC2=O)cc1 (stereo unspecified) 22.4 µM
COc1cc(Br)cc(/C=N/c2ncn[nH]2)c1O 14.1 µM
O=[N+]([O-])c1ccc(N2CCN(c3ccc(O)cc3)CC2)c(Cl)c1 6.31 µM
CCCCN1C(=O)/C(=C(/C#N)C(N)=O)c2ccccc21 20 µM
